Only some compounds are listed: those with a hit (about 27% of all), similar ones and a draw of the others.
CYP2C9 activ: activators of human CYP2C9 | P11712 | recombinant CYP2C9, luciferin-H conversion, luminescence; active compounds read high; factor 1 = untreated enzyme, 0 = blocked | activation factor at 5 µM | actives 1.4% (n = 96,000);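 active = activation factor of 2 or more for CYP2C9 at a 5 µM dose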;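 note: 0 = sulfaphenazole-blocked wells and 1 = vehicle-only wells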
Cav3 T inh: inhibitors of human Cav3.2 T-type calcium channel. Cav3.2-expressing cells, Fluo-4 calcium fluorescence FDSS; active compounds read low. B-score at 10 µM. actives 4% (n = 100,000);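 active = single-dose well whose peak fluorescence ratio is a statistical outlier from its plate by either plate-standardised score or position-corrected B-score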
CYP2C19 act: activators of human cytochrome P450 2C19; activation factor at 5 µM; recombinant CYP2C19, luciferin-H EGE luminescence; active compounds read high; 0 = fully inhibited enzyme, 1 = untreated enzyme; P33261; 96,000 tested, under 10 active;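 active = activation factor of at least 2 at 5 µM in the primary screen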;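 note: 0 = wells with 2.5 mM tranylcypromine and 1 = vehicle-only wells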
Target sequence (P33261 whole entry, looked up): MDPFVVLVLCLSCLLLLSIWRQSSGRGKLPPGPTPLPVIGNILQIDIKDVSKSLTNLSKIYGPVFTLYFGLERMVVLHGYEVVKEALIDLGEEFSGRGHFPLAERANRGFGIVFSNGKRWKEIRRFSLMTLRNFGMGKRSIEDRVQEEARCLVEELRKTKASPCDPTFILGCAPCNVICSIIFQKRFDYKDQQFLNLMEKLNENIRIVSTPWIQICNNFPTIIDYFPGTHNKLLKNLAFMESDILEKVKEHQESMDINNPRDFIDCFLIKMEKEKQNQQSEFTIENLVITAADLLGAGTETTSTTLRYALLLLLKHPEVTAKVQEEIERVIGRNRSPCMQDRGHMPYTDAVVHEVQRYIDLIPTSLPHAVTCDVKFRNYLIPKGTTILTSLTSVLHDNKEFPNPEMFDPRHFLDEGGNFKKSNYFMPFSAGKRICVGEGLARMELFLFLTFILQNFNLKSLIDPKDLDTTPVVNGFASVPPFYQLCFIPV
PTK2B oligo ant: blocks oligomerization of human Pyk2 in cells. z-score (the deposit names both 25 µM and 10 µM). Q14289. Q293 cells, Pyk2 FERM NanoBiT luminescence; active compounds read low. AID 1347419. actives 0.83% (n = 99,000);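 active = Z-score of -3 or lower, scaled per plate to the spread of control and sample wells; inactive = z-score above -3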;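 note: negative z-score means lost luminescence so less FERM oligomerization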
CYP2C9 inh: human CYP2C9 inhibition; P11712; AID 777; inhibition, % at 5 µM; CYP2C9 Supersomes, luciferin-H conversion, luminescence; actives 20% (n = 96,000);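 active = blocking of liver enzyme CYP2C9 beyond about 50% at 5 µM, limit read from the data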
CYP2C19 inh: inhibitors of human CYP2C19; inhibition, % at 5 µM; actives 21% (n = 96,000); CYP2C19 Supersomes, luciferin-H EGE luminescence, 30 min; P33261;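 active = CYP2C19 inhibition above a set limit at 5 µM in the primary screen, cut at about 50% in these data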;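 note: plate controls were negative control wells for no effect and 2.5 mM tranylcypromine positive control for full effect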
Active calls of the source: *; / = no result shown.

SMILES	CYP2C9 activ	Cav3 T inh	CYP2C19 act	PTK2B oligo ant	CYP2C9 inh	CYP2C19 inh
COc1cccc(NC(=O)c2ccco2)c1	0.9	0.33	0.6	0.44	8	42
Cc1ccc2[nH]c3c(N4CCOCC4)ncnc3c2c1	0.7	-0.0085	0.9	1.7	33	12
COC(=O)c1ccc(=O)n(Cc2ccc3c(c2)OCO3)c1	0.6	-0.84	0	0.19	40	98*
O=c1c(Cl)nc2cc(Cl)ccc2n1CCNc1ncc(C(F)(F)F)cc1Cl	0.5	2.3	0.3	0.71	47	73*
O=C1NCC(c2ccccc2)C1C(=O)N/N=C\c1ccc(-c2ccc(Cl)c(Cl)c2)o1 (centres undefined)	0.3	-3.3	0.7	1.6	67*	26
O=c1cc(CSc2nnc(COc3ccccc3Cl)o2)nc2sccn12	0.5	-0.69	0.1	-0.8	53*	88*
CCOC(=O)c1cnc(-n2nc(C)cc2C)nc1N(CC)CC	0.2	-3	0.5	0.36	79*	46
CC(=O)OCCOc1nc(N(C)C)nc(N(C)C)n1	1.1	0.47	0.9	0.48	-12	5
CCC(Sc1nnnn1C)C(=O)Nc1ccc(C(C)=O)cc1 (centres undefined)	0.8	0.11	0.7	-0.4	21	29
Cc1cc(NC(=O)CCC(=O)N(CCC(C)C)C(C(=O)NC2CCCC2)c2cccnc2)no1 (centres undefined)	0.8	0.38	0.7	0.33	24	28
Cc1cc(C(F)F)n2nc(C(=O)Nc3ccccc3Br)nc2n1	1.2	-1	1.2	0.46	-21	-16
N#CCC(CNc1ncc(C(F)(F)F)cc1Cl)OC(=O)c1cccc(C(F)(F)F)c1 (centres undefined)	1	0.19	0.4	2.3	4	63*
O=C(CCSc1nc2ccccc2o1)N1CCOCC1	/	-0.1	/	0.58	/	/
CCc1c(C(=O)N2CCN(c3ccccc3F)CC2)[nH]c(C)c1C(C)=O	0.8	1.1	0.6	0.58	21	43
CC1CCN(S(=O)(=O)c2cccc(S(=O)(=O)N3CCOCC3)c2)CC1	0.8	0.05	0.8	0.07	25	21
COc1ccc(CNc2oc(COc3ccc(Cl)cc3)nc2C#N)cc1	0.7	-4.4*	0.7	-1.1	29	31
Cc1onc(-c2ccccc2Cl)c1C(=O)Nc1nnc(-c2ccc(Br)cc2)s1	0.6	-1.3	0.9	/	40	14
O=S(=O)(c1ccc(Cl)cc1)c1cnc(-c2cccnc2)nc1-c1ccccc1	0.6	-0.13	0.5	0.5	40	52*
S=C1NCCC12C(=S)Nc1ccccc12 (centres undefined)	/	0.75	/	/	/	/
CC(=O)Nc1nc2ccccc2n1CCOc1ccccc1	1.2	-0.8	0.7	0.84	-24	28
COc1cc(C)c(Cl)cc1S(=O)(=O)NCc1ccncc1	0.5	1.2	0	/	50*	98*
COc1ccc(-n2ccnc2SCC(=O)Nc2ccc(OC)cc2OC)cc1	0.7	-1.4	0.1	2.6	27	92*
N#Cc1cc2c(nc1SCc1cccnc1)CCC2	0.8	0.44	0.1	0.6	23	87*
O=P(O)(O)C(O)C(F)(F)C(F)(F)C(F)(F)C(F)F (centres undefined)	0.9	/	1.2	-0.29	8	-16
O=S(=O)(Nc1nc2ccccc2s1)c1ccc(Cl)s1	0	-5.1*	0.3	-1.7	95*	65*
SMILES	CYP2C9 activ	Cav3 T inh	CYP2C19 act	PTK2B oligo ant	CYP2C9 inh	CYP2C19 inh
Cc1cc2nc(N)sc2cc1[N+](=O)[O-]	1	0.41	1	0.42	1	-3
Cc1ccc(C(=O)C(OC(=O)COc2ccccc2C)c2ccccc2)cc1 (centres undefined)	0.6	/	0.5	-1.1	39	49
Cc1ccc(CCNC(=O)CN2CCN(Cc3ccccc3F)C2=O)cc1	0.2	-0.42	0.5	0.7	81*	48
CCOC(=O)c1c2ccc(OCC(=O)N/N=C/c3ccccc3C(F)(F)F)cc2n2ccccc12	0.4	-0.49	0.8	/	59*	16
CC1=CC(C)(C)N2C(=O)C3(C(C#N)=C(N)OC4=C3C(=O)CC(C)(C)C4)c3c(C)c(C)cc1c32 (centres undefined)	0.9	-0.11	0.9	-0.44	9	8
Cc1ccc(S(=O)(=O)N2CCN(C(=O)c3cccc(F)c3)CC2)cc1	1	0.42	0.7	-0.24	3	28
Cc1ccc(CC(=O)Nc2nc3ccccc3s2)cc1	0.7	-6.7*	0.9	-0.74	34	14
